Screening data: PubChem, several laboratories
S1P2 agonist – S1P2 receptor agonists, primary screen, cell-based | actives 0.46% (n = 97,000) | activation, % at 4.5 µM | S1P2-expressing cell line, agonist reporter read-out; in the data active means activation above about 16%;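 further: 0% = vehicle low control and 100% = maximal reference agonist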
Target sequence (O95136 whole entry, looked up): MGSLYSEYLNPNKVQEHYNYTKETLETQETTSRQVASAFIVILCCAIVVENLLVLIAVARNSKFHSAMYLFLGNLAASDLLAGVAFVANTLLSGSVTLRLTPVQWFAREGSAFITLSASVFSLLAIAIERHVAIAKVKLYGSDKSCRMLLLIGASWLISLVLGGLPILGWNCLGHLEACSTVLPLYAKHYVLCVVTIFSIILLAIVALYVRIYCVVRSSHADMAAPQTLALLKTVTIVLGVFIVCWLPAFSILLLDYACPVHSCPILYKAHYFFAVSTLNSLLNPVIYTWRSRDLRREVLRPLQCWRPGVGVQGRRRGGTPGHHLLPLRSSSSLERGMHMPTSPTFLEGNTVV
PostGolgi yeast – phenotypic screen on post-Golgi transport, primary screen | post-Golgi transport phenotypic cell assay | inhibition, % at 10 µM | actives 0.9% (n = 98,000) | AID 739, 2007;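 further: yeast cells grown in 1536-well plates; yeast grown about 18 h at 30C before absorbance read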
GALR2 agonist – GALR2 receptor agonists, primary screen, cell-based | actives 0.48% (n = 140,000) | AID 803, 2007 | activation, % (concentration not given with the values) | Galanin receptor type 2 (Homo sapiens), O43603 | GALR2-expressing cells, agonist activation read-out; in the data active means activation above about 5%, passing the limit was not always enough;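 further: 0% = vehicle buffer wells and 100% = reference agonist at full effect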
S1P2 blocker – human S1P2 receptor antagonists, primary screen, cell-based; Sphingosine 1-phosphate receptor 2 (Homo sapiens), O95136; inhibition, % at 5 µM; cell-based S1P2 antagonist assay, inhibition at 5 uM; actives 0.21% (n = 97,000); in the data active means inhibition above about 45%;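 further: CRE beta-lactamase reporter cells expressing human S1P2 stimulated with S1P; 0% = agonist at EC80 alone and 100% = agonist plus reference antagonist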
PostGolgi ctrl – growth inhibition of yeast control strain, primary screen, counter-screen for post-Golgi transport modulator project | efflux-deficient yeast background strain, growth absorbance A615, 16 h | inhibition, % at 10 µM | actives 5% (n = 98,000) | AID 738, 2007
GALR2 antag – GALR2 antagonists in receptor-expressing cells, primary screen; antagonist mode; inhibition, % at 4 µM; actives 0.39% (n = 140,000); AID 828, 2007; in the data active means inhibition above about 27%;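 further: cells stimulated with galanin 1-16 at roughly its EC80; 0% = agonist challenge control and 100% = basal control without agonist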
* marks the source's active call; other numbers are inactive results; · = no result shown. Many of the other results were omitted from the sample, so hits are more common in it than they were. Unless noted, no stated cut-off is given here; in the data, active means inhibition above about 30%; inactive means the rest.

SMILES	S1P2 agonist	PostGolgi yeast	GALR2 agonist	S1P2 blocker	PostGolgi ctrl	GALR2 antag
c1cncc(-c2nnc3sc(-c4ccco4)nn23)c1	-2	4	-1	9	-2	-16
CCCSc1ncc(Cl)c(C(=O)Nc2ccc(S(=O)(=O)N3CC(C)OC(C)C3)cc2)n1 (configuration not stated)	-3	39*	0	2	21	-1
COc1ccc(-c2nn(-c3ccccc3)cc2CNC(=O)c2cccc([N+](=O)[O-])c2)cc1	·	·	-2	·	·	-10
CO/N=C(/CNC(=O)c1ccc(Cl)cc1Cl)c1ccc(Cl)cc1	-5	2	-3	-9	18	-4
S=C(NCCCN1CCOCC1)Nc1ccc(Cl)c(Cl)c1	·	·	-2	·	·	7
CN(c1ccccc1)c1cc(=O)[nH]c(=O)[nH]1	·	·	0	·	·	8
Cn1c(=O)oc2cc(S(=O)(=O)N3CCCC(C(=O)N4CCc5ccccc5C4)C3)ccc21 (configuration not stated)	-5	-5	-1	1	51*	6
CCc1cc2c(N3CCN(c4ccccc4)CC3)ncnc2s1	-4	-2	-3	14	48*	-8
Cc1ccc(N(CN2C(=O)c3ccccc3C2=O)C(=O)c2ccc([N+](=O)[O-])cc2[N+](=O)[O-])cc1	·	·	-1	·	·	-4
CCCn1c(=O)c(C(=O)NNS(=O)(=O)c2ccc(Cl)cc2)c(O)c2ccccc21	·	·	2	·	·	9
COc1cc2c(C)nc(C)c(C#N)c2cc1OC	21*	3	1	-37	5	2
Cc1nn2c(N3CCN(C(=O)c4ccco4)CC3)cc(C(C)(C)C)nc2c1-c1ccc(Cl)cc1	-5	3	-4	-2	3	13
CC1(C)CC(=O)C2=C(C1)OC(N)=C(C#N)C21C(=O)N2CCCc3cccc1c32 (configuration not stated)	-6	-6	-1	0	34*	-1
COc1ccccc1N1CCN(C(=O)c2sc3nc(-c4ccc(F)cc4)cn3c2C)CC1	·	-9	-1	·	45*	8
Cc1c(C#N)c(N=CN(C)C)c(C(=O)c2ccccc2)n1-c1ccc(Br)cc1	0	-3	0	4	43*	-10
COC(=O)c1c(NC(=O)c2ccco2)sc(C(=O)N(C)C)c1C	5	·	-1	-21	·	-15
CCOc1cc(CNCc2ccncc2)cc(Br)c1OCc1ccc(F)cc1	-3	16	-4	-2	25	8
O=C(C(c1ccccc1)N1CCOCC1)N1CCOCC1 (configuration not stated)	2	4	0	-11	11	-27
Cc1cc(Cl)c(S(=O)(=O)N2CCN(c3ccc(F)cc3)CC2)cc1OCC(=O)NC1CCCCC1	-9	3	-2	45	3	12
Cc1[nH]nc(-c2ccc(OCc3cnn(-c4ccccc4)c3)c(C)c2O)c1Oc1ccccc1	-1	-6	0	-11	8	-7
COc1cc(OC)cc(-c2cc3nc4c(c(N5CCN(c6ncccn6)CC5)n3n2)CCCC4)c1	15	1	-1	-6	69*	1
COc1cc(C2C(C#N)=C(N)Oc3c2c(-c2ccccc2)nn3-c2ccccc2)cc(OC)c1OC (configuration not stated)	·	·	3	·	·	5
CO/N=C(\c1nonc1N)N1CCN(c2ccc(Cl)cc2[N+](=O)[O-])CC1	-6	-7	-2	9	58*	-7
CCOC(=O)c1sc(C)c2c1NC1(CCCCC1)NC2=O	17*	3	19*	-45	9	-2
CC1(C)CC(=O)C2=C(C1)NC1=C(C(=O)c3ccccc31)C2c1ccccc1 (configuration not stated)	·	·	1	·	·	-2
SMILES	S1P2 agonist	PostGolgi yeast	GALR2 agonist	S1P2 blocker	PostGolgi ctrl	GALR2 antag
COc1ccc2nc(SCc3nc(N)nc(Nc4ccccc4)n3)[nH]c2c1	17*	-7	0	0	8	1
O=C(C#Cc1cccc([N+](=O)[O-])c1)c1ccccc1	-10	91*	-3	75*	64*	25
COc1ccc(Nc2nc(N)nc(CSc3nnc(N)s3)n2)cc1	-4	32*	-2	-7	-4	2
Cc1cc(-c2nn3c(-c4ccccc4)nnc3s2)c2ccccc2n1	1	6	2	-6	17	-5
C=CCn1c(COc2cccc3ccc(C)nc23)nnc1SCC(=O)OC	-1	30*	0	4	4	20
CCOc1ccc2nc(NC(=O)CS(=O)(=O)c3ccccc3)sc2c1	-1	-4	0	-19	51*	-2
COc1ccc(NC(=O)c2sc3cc(C(F)(F)F)cnc3c2-c2cccs2)cc1	-2	-4	0	15	-5	-6
CCOC(=O)c1cnc2ccc(OCC)cc2c1N1CCN(c2ccccc2)CC1	-8	9	3	-1	54*	-25
Cc1cccc(-n2nnc(C(=O)Nc3ccc(F)cc3)c2N)c1	-8	1	-1	18	11	5
C=CCN1C(=O)C(C)(C)Nc2ccccc21	-5	-3	-1	2	-3	-7
O=[N+]([O-])c1c(NCCCO)cc(Sc2ccc(Cl)cc2)c2nonc12	·	·	5.0*	·	·	8
COc1cc2c(C)nc3onc(-c4ccccc4)c3c2cc1OC	0	-7	-1	-14	22	7
CC(C)c1nn2c(=O)cc(O)nc2s1	·	·	0	·	·	1
COc1cccc(-c2csc(N3CCN(C(=O)Nc4ccc(F)cc4)CC3)n2)c1	-5	·	-2	33	·	-8
CCOc1ccc(-c2n[nH]c(C)c2Oc2ccc(OC)cc2)c(O)c1	-3	12	-3	-14	33*	9
CCOC(=O)c1ccc(NC(=O)c2ccc(CN3CCOCC3)cc2)cc1	-3	94*	-2	-5	27	-4
CCCCCC(=O)NC(=S)Nc1ccc(N2CCOCC2)cc1	·	·	-1	·	·	7
CC1CCCCN1Cc1ccc(N)cc1 (configuration not stated)	-7	·	-2	-8	·	-8
N/C(=N\OC(=O)CCC1CCCC1)c1cccnc1	·	·	-1	·	·	7
C=CCc1c(C)nc2c(C(=O)O)cnn2c1C	-5	7	-1	14	31*	10
Cc1cc(N2CCN(c3ccccc3)CC2)n2nnnc2n1	·	6	0	·	6	2
C=CCn1c(N)c(C(=O)Nc2ccc(C)c(C)c2)c2nc3ccccc3nc21	9	-27	1	-35	4	5
COC(=O)C1=C(C)NC(=O)/C1=C\c1cc(C)n(-c2ccccc2C)c1C	-5	10	-2	-46	32*	0
CN(C)S(=O)(=O)Oc1cccc(C(=O)Nc2ccc(Cl)c(Cl)c2)c1	-5	10	-2	8	36*	11
Cc1ccc(OC(=O)c2cc(=O)c3ccccc3o2)cc1	·	·	1	·	·	13
NC(=O)c1cc2cc(Cl)ccc2oc1=Nc1cccc(C(F)(F)F)c1	·	·	0	·	·	-3
